5 compounds from publication PMC5540273 (PLoS ONE, 2017) can be followed below.

Settings in all cases: concentration: 1 μM, replicates: in singlicate; n = 1
The test system of assay [1] is T1, PIK4CB.
T1 construct: gene PI4KB

The subject of assay [2] is PIKFYVE.
The subject of assay [3] is PIM1.
In assay [4] the test system is PIM2.
Assay [5] deals with PIM3.
Assay [6] deals with PIP5K1A.
Assay [7] relates to PIP5K1C.
Assay [8] relates to PIP5K2B.
Assay [9] concerns T2, PIP5K2C.
T2 construct: gene PIP4K2C

In assay [10] the test system is T3, PKAC-alpha.
T3 construct: gene PRKACA
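Further: KINOMEscan kinase panel screen.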

On to `CC(C)c1ccc(O)cc1Nc1ccnc2ccc(C(F)(F)F)cc12` [GW482059], for which the “%Inh” value in assay [1] turned out to be 45%; in assay [2], 1%; in [3], 19%; in [4], 0%; in assay [5], 0%; in assay [6], 0%. Further, the “%Inh” value in assay [7] is given as 0%; in assay [8], 7%; in assay [9], 0%; in assay [10], 0%.

Take `COc1ccc(-c2coc3ccc(-c4nnc(C)o4)cc23)cc1`: the “%Inh” value in assay [1] came to 0%; in [2], 0%; in assay [3], 10%; in assay [4], 21%; in assay [5] it was 15%; in [6], 13%. The “%Inh” value in assay [7] was found to be 14%; in assay [8], 9%; in assay [9], 10%; in assay [10], 3%.

For the compound `Cc1ccc(NC(=O)Nc2ccccc2)cc1-c1ccc(C(=O)Nc2ccncc2)cc1` [GSK1398471], the “%Inh” value is 0% in assay [1]; 0% in assay [2]; 9% in [3]; 0% in assay [4]; 4% in [5]; 0% in assay [6]. Also, the “%Inh” value was 0% in [7], 6% in assay [8], 0% in [9] and 29% in assay [10].

As for `Cc1c(Cn2c(C)c(C)n3c(=O)cc(N4CCOCC4)nc23)cccc1C(F)(F)F` [GSK2328680], the “%Inh” value was 0% in assay [1]; 0% in [2]; 1% in assay [3]; 0% in assay [4]; 0% in assay [5]; 9% in assay [6]. In addition, the “%Inh” value amounted to 44% in assay [7], 20% in [8], 7% in assay [9] and 0% in assay [10].

Take `Nc1nccc(-c2c(-c3ccc(F)cc3)ncn2C2CCN(Cc3ccccc3)CC2)n1` [SB-219980]: the “%Inh” value stood at 25% in assay [1]; 6% in [2]; 0% in assay [3]; 0% in assay [4]; 0% in assay [5]; 0% in [6]. The “%Inh” value in [7] is given as 15%; in assay [8], 0%; in assay [9] it was 82%; in [10], 2%.
